Pin1 inhibitor = qHTS Assay to Find Inhibitors of Pin1; Peptidyl-prolyl cis-trans isomerase NIMA-interacting 1 (Homo sapiens), Q13526; Pin1 FP peptide displacement, HiFluor488, 10 min; Potency, µM (doses to about 115 µM), actives largely listed as inhibitors; 390,000 tested, 0.009% active; active = well fitted inhibition curve with a large enough effect in the polarisation, with a control signal flat, not every such curve was filed as active; inconclusive = small, poorly fitted or top-dose-only effect, or effect the other way, or a change in a side signal; inactive = no such curve, though single readings can be large or run the other way; the % refers to the polarisation
Target sequence (Q13526 whole entry, looked up): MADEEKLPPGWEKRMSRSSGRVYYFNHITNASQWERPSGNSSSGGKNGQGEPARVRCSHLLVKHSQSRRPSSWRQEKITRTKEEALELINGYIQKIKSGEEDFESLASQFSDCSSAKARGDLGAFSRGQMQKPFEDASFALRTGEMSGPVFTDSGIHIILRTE
A549 tox = Nrf2 qHTS screen for inhibitors: counterscreen for cytotoxicity; 390,000 tested, 0.16% active; Potency, µM (series often up to 46 µM), actives largely listed as inhibitors; A549 ARE-Fluc cells, CellTiter-Fluor viability, 18-24 h
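Cytotoxicity counterscreen: CellTiter-Fluor fluorescence was measured in A549 ARE_Fluc cells after 18-24 h of compound exposure in a concentration series. The subsequent BugLite luminescent read reports ARE-luciferase activity.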
Nrf2 inh = Nrf2 qHTS screen for inhibitors; 360,000 tested, 2.1% active; AID 504444, 2011; Potency, µM (top dose mostly 46 µM), most hits filed as inhibitors; A549 ARE-Fluc reporter, luciferase luminescence, 18-24 h; note: nearly all actives have a fitted effect of over 60% in size
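Reporter: ARE-Fluc in A549. Exposure: 18-24 h, 37 °C, 5% CO2, 5% FBS OPTI-MEM. Readouts: fluorescent cytotoxicity (CellTiter-Fluor), then luminescent Nrf2 signal after BugLite.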
Nrf2 activator = qHTS of Nrf2 Activators; Potency, µM (highest dose often 46.1 µM), most hits filed as activators; 410,000 tested, 0.31% active; AREc32 ARE-luciferase reporter (MCF7-derived line), luminescence, 24 h; note: nearly all actives have a fitted effect of over 65% in size
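For detection, Steady-Glo was added and plates sat 30 min at RT; before that, AREc32_Fluc cells grown overnight in OPTI-MEM/5% FBS had been treated with 23 nL compound for 24 hr at 37 deg C.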
Large screens that a line does not name were inactive. The list is not random: actives were taken first. Their share in the collection is about 2.2%. Unless noted, calls come from the whole dose curve; as a rule, active = well fitted curve in the direction sought with a large enough effect; inconclusive = small, poorly fitted or top-dose-only effect, or another doubt; inactive = no such curve, though single readings can be large; an effect the other way counts as inactive or inconclusive.

O=C(Nc1ccc(F)cc1)c1ccc(Br)c(S(=O)(=O)N2CCOCC2)c1	Nrf2 inh 15µM
C#CC(C)(C)NS(=O)(=O)c1cc(-c2nnc(Nc3ccc(C)cc3)c3ccccc23)ccc1C	A549 tox inconclusive, Nrf2 inh inconclusive
O=C1c2ccccc2CC1Sc1nnc(-c2ccccn2)o1 (stereo not given)	Nrf2 inh inconclusive, Nrf2 activator 13µM
Clc1ccc(Nc2ncnc3ccc(Br)cc23)cc1	Nrf2 inh 13µM
CC(C)(C)C(=O)OCc1cc(=O)n2nc(C3CCCCC3)sc2n1	none
O=C(c1cnn(-c2ccc(F)cc2)c1-n1cccc1)N1CCN(c2ccccc2)CC1	none
COc1ccc(-c2nn(-c3ccc(F)cc3F)c3c2cnc2ccc(F)cc23)cc1	none (no result: Nrf2 inh)
COc1ccc(/C=N/OCC(=O)NC(c2ccccc2)c2ccccc2)cc1OC	Nrf2 inh 5.8µM
CN1C(=O)C2(NCCc3c2[nH]c2ccccc32)c2ccccc21 (stereo not given)	none
O=C(Cc1ccccc1)Nc1nc(-c2ccc(F)c(F)c2)cs1	none
CCN(CC)S(=O)(=O)c1cccc(NC(=O)CSc2nc3ccccc3[nH]2)c1	none
O=C(NC(=S)N(Cc1ccccc1)Cc1ccccc1)c1ccccc1F	Nrf2 inh 12µM
CC(C)CCn1c(=O)c2sccc2n2c(CCCC(=O)NCCc3ccccc3)nnc12	none
O=C(N/N=C/c1ccco1)c1cc(-c2ccccc2)nc2ccccc12	none
COc1ccc(CCNC(=O)Cc2c(C)c3c(cc(C)c4c(C)coc43)oc2=O)cc1	none
CS(=O)(=O)N(CC(=O)Nc1ccc(CC#N)cc1)c1ccc(C23CC4CC(CC(C4)C2)C3)cc1	A549 tox inconclusive, Nrf2 inh 14.6µM
CCN(CC)S(=O)(=O)c1cc(NC(=O)C(C)N(C)CC(=O)Nc2c(C)cccc2C)ccc1C (stereo not given)	A549 tox inconclusive, Nrf2 inh 16.4µM
CCCc1nnc(NC(=O)c2cc(=O)c3ccccc3o2)s1	Nrf2 inh inconclusive
O=C(Nc1cccc(-c2nnc(-c3ccco3)o2)c1)C(c1ccccc1)c1ccccc1	Nrf2 inh 21µM
COc1cccc(N2CCN(c3ncnc4c3cnn4-c3ccc(C)cc3C)CC2)c1	A549 tox inconclusive, Nrf2 inh 18.4µM
CNC(=O)C1(C(F)(F)F)CC(CCCO)CCCO1 (stereo not given)	none (no result: Nrf2 activator)
O=C(Nc1ccc(O)cc1)C1CCCN1S(=O)(=O)c1ccc(F)cc1 (stereo not given)	Nrf2 inh 15µM
CCOc1cc(C2NN=C(c3ccc(C)cc3)S2)ccc1O (stereo not given)	Nrf2 inh inconclusive
Cc1ccc(N(C)C(=O)c2cc(S(=O)(=O)N3CCc4ccccc43)cn2C)cc1	Pin1 inhibitor inconclusive
COc1ccccc1Nc1nc(-c2c(C)nc3ncccn23)cs1	A549 tox inconclusive, Nrf2 inh 12µM
COc1ccc(-c2nnc3n2N=C(c2cc(OC)ccc2OC)CS3)c(OC)c1	none (no result: Nrf2 activator)
COC(=O)c1ccccc1NC(=O)NCc1ccc2c(c1)CCN2C(=O)c1ccccc1	none (no result: Nrf2 inh)
Cc1c(C(C)C)c(=O)n(-c2ccc(S(=O)(=O)NC3CCCCC3)cc2)n1C	Nrf2 inh 14.6µM
COC(=O)c1sc(NC(=S)NC(=O)c2cccc(Br)c2)nc1C	Nrf2 activator 16µM
COc1ccccc1NC(=O)C1CCN(S(=O)(=O)c2ccc3c(c2)CC(C)N3C(C)=O)CC1 (stereo not given)	Nrf2 inh inconclusive
COc1ccc(-c2csc(NC(C)=O)n2)cc1OC	none
CC1CCC2(CC1)NC(=O)N(CC(=O)Nc1cccc(S(=O)(=O)N3CCCCC3)c1)C2=O (stereo not given)	Pin1 inhibitor inconclusive, Nrf2 inh 18.4µM
CCn1c(/C=C/c2c[nH]c3ccccc23)nc2ccccc2c1=O	Pin1 inhibitor inconclusive, Nrf2 inh inconclusive
Cc1ccc(-c2ccc(/C=N\NC(=O)c3cc4c(ccc5ccccc54)o3)o2)cc1[N+](=O)[O-]	A549 tox inconclusive, Nrf2 inh 23.1µM
COc1ccc(CN(Cc2ccccc2)C(=O)C2CC2)cc1COc1ccc(NC(C)=O)cc1	Pin1 inhibitor inconclusive, Nrf2 inh 21µM (no result: Nrf2 activator)
N#Cc1c(-c2ccc(Cl)cc2)no[n+]1[O-]	none (no result: Nrf2 activator)
Clc1ccccc1C1=CC(c2ccco2)n2ncnc2N1 (stereo not given)	Pin1 inhibitor inconclusive, Nrf2 activator 11µM
CCCCn1c(SCc2ccc(C(=O)OC)o2)nc2cc(S(N)(=O)=O)ccc21	Nrf2 inh 16.4µM
Cn1c(N)c(C(=O)COC(=O)c2ccc3c(c2)OCCO3)c(=O)n(C)c1=O	none
O=C1Nc2ccc(S(=O)(=O)Nc3ccccc3O)c3cccc1c23	none
C=CCN1C=C/C(=C\C=C(C#N)C#N)c2ccccc21	Pin1 inhibitor inconclusive, A549 tox 18.4µM, Nrf2 inh inconclusive
CC[n+]1c(/C=C/c2ccc(N(C)C)cc2)ccc2ccccc21	A549 tox 21µM, Nrf2 inh 8.2µM
Cc1cc(=O)oc2cc(OCc3ccc(C(=O)N4CCN(c5ccc([N+](=O)[O-])cc5)CC4)cc3)ccc12	none
O=C(c1ccco1)N1CCCC(c2nc(-c3ccc(S(=O)(=O)NCc4ccccc4)cc3)no2)C1 (stereo not given)	Nrf2 inh 10.3µM
Cc1cc(-c2csc(NC(=O)c3ccc(S(=O)(=O)N(C)C)cc3)n2)c(C)n1-c1ccccc1	Nrf2 inh inconclusive
CN(C)c1ccc(C=Cc2nccc3ccccc23)cc1	none (no result: Pin1 inhibitor, A549 tox, Nrf2 inh)
Oc1ccc(C[C@H]2CNC(=S)N2CC2CCCN2C[C@H](Cc2ccc(O)cc2)N2C[C@H](Cc3ccccc3)N(CCc3ccccc3)C2=S)cc1 (stereo not given in full)	Nrf2 inh 21µM
O=C(Nc1ccc(Cn2cccn2)cc1)c1ccc(COc2ccccc2Br)cc1	A549 tox inconclusive, Nrf2 inh 9.2µM
COc1ccc(CCNS(=O)(=O)c2ccc(N3CCCC3=O)cc2)cc1	Nrf2 inh 25.9µM
CC(=O)c1ccc(OCC(O)CN2CCN(S(=O)(=O)c3c(C)c(C)cc(C)c3C)CC2)cc1 (stereo not given)	A549 tox inconclusive, Nrf2 inh 26µM
Oc1c(N=Nc2ccccc2)sc2ccccc12	Nrf2 activator 2.8µM
CCOC(=O)c1nn(-c2ccc(OC)cc2)c(=O)c2c(NC(=O)Cc3ccccc3)scc12	none (no result: Nrf2 activator)
O=C1CSC2(C(=O)N(Cc3cccc(C(F)(F)F)c3)c3ccccc32)N1c1ccc(F)c(F)c1 (stereo not given)	A549 tox inconclusive, Nrf2 inh inconclusive
N/C(=N\OC(=O)c1ccc(Br)cc1)c1ccccc1	Nrf2 activator 8.9µM (no result: Nrf2 inh)
O=S(=O)(c1ccc(OC(F)(F)F)cc1)N1CCN(c2nc(-c3cccs3)nc3ccccc23)CC1	none (no result: Nrf2 activator)
Cc1ccc(C(=O)Nc2nc3c(s2)CCCC3)o1	Nrf2 inh inconclusive
O=c1oc2ccccc2cc1-c1csc(Cc2nc(-c3ccc(Cl)cc3)cs2)n1	Nrf2 inh 21µM
Cc1cccc(C)c1OCc1cc(C(=O)N2CCC(c3ccccc3)CC2)no1	none
COCC(=O)N(CCc1ccc(OC)cc1)Cc1nc2ccccc2c(=O)[nH]1	none
N#Cc1nc(Nc2ccccc2)nc(NC2CCCC2)n1	none (no result: Nrf2 activator)
